Read-out in assay [1]: Transforming growth factor beta 1 (TGFb1), TGFB1 (gene 7040)
Briefly: BSK_KF3CT_TGFb1: BioMAP Diversity Plus: KF3CT Assay for Transforming growth factor beta 1 (TGFb1) Biomarker Activity (AID 2283072). Particulars: primary human keratinocytes with fibroblasts; actives raise or lower the signal. The method in brief:
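Primary human skin cells (keratinocytes, foreskin fibroblasts) were co-cultured, exposed to test chemical and sampled at 24 h. TGF-b1 levels were measured by ELISA and fitted bidirectionally relative to DMSO.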

Read-out in assay [2]: C-C motif chemokine 2 (Homo sapiens) (UniProt P13500)
Briefly: BSK_KF3CT_MCP1: BioMAP Diversity Plus: KF3CT Assay for Monocyte Chemoattractant Protein 1 (MCP1/CCL2) Biomarker Activity (AID 2283073). Particulars: primary human keratinocytes with fibroblasts; actives raise or lower the signal. The method in brief: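 Human keratinocyte plus foreskin fibroblast primary co-culture exposed to chemical for 24 h. MCP-1 levels measured by ELISA. Bidirectional curve fitting relative to DMSO negative control as baseline.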

Read-out in assay [3]: Matrix Metallopeptidase 9 (MMP9), MMP9 (gene 4318)
Briefly: BSK_KF3CT_MMP9: BioMAP Diversity Plus: KF3CT Assay for Matrix Metallopeptidase 9 (MMP9) Biomarker Activity (AID 2283074).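 As to AC50: MMP9 protein level quantified by ELISA in the co-culture.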 Particulars: primary human keratinocytes with fibroblasts; actives raise or lower the signal. The method in brief:
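Keratinocyte plus foreskin fibroblast human primary skin co-culture was dosed with chemical and MMP-9 was quantified by ELISA 24 h later. Bidirectional curve fitting used DMSO as negative control and activity baseline.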

Read-out in assay [4]: urokinase plasminogen activator (uPA), PLAU (gene 5328)
Briefly: BSK_KF3CT_uPA: BioMAP Diversity Plus: KF3CT Assay for urokinase plasminogen activator (uPA) Biomarker Activity (AID 2283075). Particulars: primary human keratinocytes with fibroblasts; actives raise or lower the signal. The gist of the method:
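Human keratinocyte plus foreskin fibroblast primary co-culture exposed to chemical for 24 h. uPA levels were quantified by ELISA, and activity was fitted bidirectionally against a DMSO negative-control baseline.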

Read-out in assay [5]: CD40, CD40 (gene 958)
Briefly: BSK_LPS_CD40: BioMAP Diversity Plus: LPS Assay for CD40 Biomarker Activity (AID 2283076). Particulars: primary human HUVEC with PBMC; actives raise or lower the signal. The gist of the method:
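Primary human umbilical vein endothelial cells co-cultured with peripheral blood mononuclear cells, LPS-stimulated, were dosed with chemical and read 24 h later. CD40 levels were measured by ELISA and fitted bidirectionally against DMSO as negative control and baseline.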

Read-out in assay [6]: E-selectin (Homo sapiens) (UniProt P16581)
Briefly: BSK_LPS_Eselectin: BioMAP Diversity Plus: LPS Assay for Eselectin Biomarker Activity (AID 2283077). Particulars: primary human HUVEC with PBMC; actives raise or lower the signal. The gist of the method:
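Human umbilical vein endothelial cells co-cultured with peripheral blood mononuclear cells under LPS stimulation; E-selectin measured by ELISA 24 h after chemical dosing. Activity fitted bidirectionally against DMSO as negative control and baseline.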

Read-out in assay [7]: Interleukin-8 (IL8), CXCL8 (gene 3576)
Briefly: BSK_LPS_IL8: BioMAP Diversity Plus: LPS Assay for Interleukin-8 (IL8) Biomarker Activity (AID 2283078). Particulars: primary human HUVEC with PBMC; actives raise or lower the signal. The gist of the method: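 Human umbilical vein endothelial cells co-cultured with PBMC were stimulated with LPS; IL-8 levels were measured by ELISA 24 h after chemical dosing. Activity was fitted bidirectionally against DMSO as negative control and baseline.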

Assay [8] is described as follows: BSK_LPS_SRB: Viability Assessment in the BioMAP Diversity Plus: LPS Assay (AID 2283079).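 Also: total protein by sulforhodamine B absorbance as a cytotoxicity measure; measured one day after compound addition; fitted in both directions against DMSO so loss or gain of signal counts.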 Particulars: primary human HUVEC with PBMC. The method in brief: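 Human umbilical vein endothelial cells co-cultured with PBMC (LPS system) were dosed for 24 h. Total protein was stained with 0.1% sulforhodamine B after 10% TCA fixation, read at 560 nm, and fitted bidirectionally against DMSO baseline.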

Read-out in assay [9]: Interleukin-1 alpha (IL1a), IL1A (gene 3552)
Briefly: BSK_LPS_IL1a: BioMAP Diversity Plus: LPS Assay for Interleukin-1 alpha (IL1a) Biomarker Activity (AID 2283080). Particulars: primary human HUVEC with PBMC; actives raise or lower the signal. The method in brief:
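Human umbilical vein endothelial cells co-cultured with peripheral blood mononuclear cells were LPS-stimulated and exposed to test chemicals for 24 h. IL-1 alpha was quantified by ELISA, with bidirectional curve fitting against DMSO as the negative control and baseline.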

Read-out in assay [10]: Monocyte Chemoattractant Protein-1 (MCP1), CCL2 (gene 6347)
Briefly: BSK_LPS_MCP1: BioMAP Diversity Plus: LPS Assay for Monocyte Chemoattractant Protein-1 (MCP1) Biomarker Activity (AID 2283081).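 As to AC50: co-culture stimulated with LPS; secreted MCP-1 protein quantified by ELISA in culture supernatant.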 Particulars: primary human HUVEC with PBMC; actives raise or lower the signal. The method in brief: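 HUVEC plus PBMC co-culture (human primary cells, LPS system) exposed to test chemical for 24 h; MCP-1 measured by ELISA. Bidirectional curve fitting against DMSO baseline; parallel SRB total-protein staining flags overt cytotoxicity.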

The nature of assay [11]: BSK_LPS_PGE2: BioMAP Diversity Plus: LPS Assay for Prostaglandin E2 (PGE2) Biomarker Activity (AID 2283082).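 As to AC50: secreted prostaglandin E2 measured by ELISA in LPS-stimulated co-culture.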 Particulars: primary human HUVEC with PBMC; actives raise or lower the signal. The gist of the method: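 LPS-activated HUVEC/PBMC co-culture; cmpd dosed, 24 h; PGE2 by ELISA; bidirectional fit vs DMSO; SRB (0.1%, TCA-fixed, 560 nm) in parallel plates for overt cytotox.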

Read-out in assay [12]: Macrophage colony-stimulating factor (MCSF), CSF1 (gene 1435)
Briefly: BSK_LPS_MCSF: BioMAP Diversity Plus: LPS Assay for Macrophage colony-stimulating factor (MCSF) Biomarker Activity (AID 2283083). Particulars: primary human HUVEC with PBMC; actives raise or lower the signal. The method in brief:
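Human umbilical vein endothelial cells co-cultured with peripheral blood mononuclear cells were exposed to compound for 24 h. M-CSF levels were measured by ELISA, and bidirectional curve fitting used DMSO as the negative control and baseline.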

Read-out in assay [13]: Tissue Factor, F3 (gene 2152)
Briefly: BSK_LPS_TissueFactor: BioMAP Diversity Plus: LPS Assay for Tissue Factor Biomarker Activity (AID 2283084). Particulars: primary human HUVEC with PBMC; actives raise or lower the signal. The method in brief:
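Human umbilical vein endothelial cells co-cultured with peripheral blood mononuclear cells were dosed and stimulated with LPS. Cell-surface CD142 was quantified by ELISA at 24 h. Activity was fitted bidirectionally against DMSO baseline.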

Read-out in assay [14]: Tumor necrosis factor (Homo sapiens) (UniProt P01375)
Briefly: BSK_LPS_TNFa: BioMAP Diversity Plus: LPS Assay for Tumour Necrosis Factor alpha (TNFa) Biomarker Activity (AID 2283085). Particulars: primary human HUVEC with PBMC; actives raise or lower the signal. The method in brief:
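Read-out is ELISA of TNFa in primary human endothelial cell–PBMC co-cultures at 24 h after compound. Activity in either direction was fitted against DMSO.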

Read-out in assay [15]: Vascular cell adhesion molecule 1 (VCAM1), VCAM1 (gene 7412)
Briefly: BSK_LPS_VCAM1: BioMAP Diversity Plus: LPS Assay for Vascular cell adhesion molecule 1 (VCAM1) Biomarker Activity (AID 2283086). Particulars: primary human HUVEC with PBMC; actives raise or lower the signal. The method in brief: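 HUVEC + PBMC co-culture, LPS system; compound 24 h; VCAM-1 by ELISA; bidirectional fit vs DMSO control; parallel SRB (0.1%, TCA-fixed, 560 nm) for cytotoxicity.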

Read-out in assay [16]: CD40, CD40 (gene 958)
Briefly: BSK_SAg_CD40: BioMAP Diversity Plus: SAg Assay for CD40 Biomarker Activity (AID 2283088). Particulars: primary human HUVEC with PBMC; actives raise or lower the signal. The gist of the method:
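Human umbilical vein endothelial cells co-cultured with PBMC; CD40 levels measured by ELISA with fluorescence read-out 24 h after chemical dosing. Gain or loss of signal fitted bidirectionally against DMSO baseline.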

Read-out in assay [17]: CD69, CD69 (gene 969)
Briefly: BSK_SAg_CD69: BioMAP Diversity Plus: SAg Assay for CD69 Biomarker Activity (AID 2283089).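 As to AC50: cell surface CD69 protein quantified by ELISA with fluorescence detection.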 Particulars: primary human HUVEC with PBMC; actives raise or lower the signal. The method in brief: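 Endothelial/PBMC co-culture; chemical added; 24 h incubation; CD69 ELISA with fluorescence detection; bidirectional fit vs DMSO.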

Read-out in assay [18]: Monocyte Chemoattractant Protein-1 (MCP1), CCL2 (gene 6347)
Briefly: BSK_SAg_MCP1: BioMAP Diversity Plus: SAg Assay for Monocyte Chemoattractant Protein-1 (MCP1) Biomarker Activity (AID 2283090). Particulars: primary human HUVEC with PBMC; actives raise or lower the signal. The gist of the method: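 MCP-1 levels in the endothelial–PBMC SAg co-culture were quantified by ELISA at 24 h post-dosing; both increases and decreases versus DMSO scored. Cytotoxicity monitored by SRB total protein in parallel cultures.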

Read-out in assay [19]: E-selectin (Homo sapiens) (UniProt P16581)
Briefly: BSK_SAg_Eselectin: BioMAP Diversity Plus: SAg Assay for Eselectin Biomarker Activity (AID 2283091). Particulars: primary human HUVEC with PBMC; actives raise or lower the signal. The method in brief: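 HUVEC co-cultured with PBMC, compound dosed then read at 24 h; E-selectin measured by ELISA. Activity fitted bidirectionally against DMSO as negative control and baseline.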

Read-out in assay [20]: CD38, CD38 (gene 952)
Briefly: BSK_SAg_CD38: BioMAP Diversity Plus: SAg Assay for CD38 Biomarker Activity (AID 2283087). Particulars: primary human HUVEC with PBMC; actives raise or lower the signal. The gist of the method:
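Human HUVEC plus PBMC co-culture stimulated with superantigen; CD38 measured by ELISA 24 h after chemical dosing. Fluorescence read-out, bidirectional fit against DMSO; cytotoxicity tracked in parallel by SRB and Alamar Blue.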

Calls of active or inactive are those of the source. The calls were made as follows: active = hit-call score of the fitted dose curve at least 0.9, where 1 is the maximum; inactive = score below 0.9.

Chain of Tumor necrosis factor (Homo sapiens) (P01375 whole entry, looked up): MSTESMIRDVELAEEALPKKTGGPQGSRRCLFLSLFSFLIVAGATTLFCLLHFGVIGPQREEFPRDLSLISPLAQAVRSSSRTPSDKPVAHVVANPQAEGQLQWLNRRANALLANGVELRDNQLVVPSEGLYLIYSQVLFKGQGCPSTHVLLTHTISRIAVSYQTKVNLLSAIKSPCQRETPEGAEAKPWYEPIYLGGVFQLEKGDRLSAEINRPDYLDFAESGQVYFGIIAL
Chain of E-selectin (Homo sapiens) (P16581 whole entry, looked up): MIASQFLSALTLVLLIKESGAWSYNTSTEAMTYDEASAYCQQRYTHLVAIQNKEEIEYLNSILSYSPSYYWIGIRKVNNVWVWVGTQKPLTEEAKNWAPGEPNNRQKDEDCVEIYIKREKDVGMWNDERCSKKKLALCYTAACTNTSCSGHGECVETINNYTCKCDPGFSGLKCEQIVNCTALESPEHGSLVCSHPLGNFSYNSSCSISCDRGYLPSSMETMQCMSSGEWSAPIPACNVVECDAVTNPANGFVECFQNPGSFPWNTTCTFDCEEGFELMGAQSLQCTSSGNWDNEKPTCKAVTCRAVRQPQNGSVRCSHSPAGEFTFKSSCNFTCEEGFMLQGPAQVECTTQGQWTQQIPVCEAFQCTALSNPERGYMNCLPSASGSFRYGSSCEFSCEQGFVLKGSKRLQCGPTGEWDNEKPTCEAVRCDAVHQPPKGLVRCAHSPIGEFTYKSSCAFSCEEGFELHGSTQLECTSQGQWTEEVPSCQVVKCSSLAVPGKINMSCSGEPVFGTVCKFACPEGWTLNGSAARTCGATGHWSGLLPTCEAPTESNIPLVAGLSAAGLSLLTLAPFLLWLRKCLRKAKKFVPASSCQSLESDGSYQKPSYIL

In general, AC50 refers to the midpoint of the concentration-response curve, whichever way the signal moves. As for `O=C(Nc1ccc(Cl)cc1)Nc1ccc(Cl)c(Cl)c1`, the result in assay [1], in assay [2] and in assay [4] was inactive. For the same molecule, the AC50 in assay [3] was 1490 nM (active); in assay [5], 2420 nM (active); in assay [6], 2150 nM (active); in [7], 1740 nM (active); in assay [8], 2030 nM (active); in assay [9], 3860 nM (active). The AC50 is 3510 nM (active) in assay [10]; 1900 nM (active) in assay [11]; 11800 nM (active) in assay [12]; 2260 nM (active) in assay [13]; 3230 nM (active) in [14]; 3920 nM (active) in assay [15]. Moreover, the AC50 in assay [16] was 3040 nM (active); in assay [17], 1910 nM (active); in assay [18] it was 3320 nM (active); in [19] it was 2600 nM (active).
For the molecule `CCCCOC(=O)CC(CC(=O)OCCCC)(OC(C)=O)C(=O)OCCCC`, the outcome in assay [1], in assay [2], in [3], in [4], in assay [5] and in assay [6] was inactive. In addition, the outcome in assay [7], in assay [8], in [9], in assay [10], in assay [11] and in [12] was inactive. Also, the outcome in assay [13], in assay [14], in assay [15], in assay [20], in assay [16] and in [17] was inactive. Further, the outcome in assay [18] and in [19] was inactive.
For `O=c1ccc2ccccc2o1`, the outcome in assay [1], in [2], in assay [3], in assay [4], in assay [5] and in [6] was inactive. Besides, the result in assay [7], in assay [8], in assay [9], in assay [10], in assay [11] and in [12] was inactive. The result in assay [13], in [14], in assay [15], in [16], in assay [17] and in [18] was inactive. Also, the outcome in assay [19] was inactive.

For the origin of these results see PubChem BioAssay (EPA / NIEHS).
